# Data: PubChem BioAssay (NCATS)
# Values joined by “and” are separate entries in the source; they are usually repeats but may differ in a detail not shown here. Equal values may be shown once. Active and inactive are the calls of the source.
# What was measured:
# [1] = Ebola virus entry cell assay, ratio channel
# [2] = Immunotoxin (HA22) sensitization/mitigation study. Vehicle arm (PBS) (AID 1159510); conditions: cancer cells viability with PBS vehicle (HA22 study); series mostly up to 46.1 µM; note: potency is the fitted concentration of half-maximal effect
# [3] = Immunotoxin (SS1P) sensitization/mitigation study. Vehicle arm (DMEM) (AID 1159513); conditions: cell viability with vehicle (DMEM); series mostly up to 46.1 µM; note: potency is the fitted concentration of half-maximal effect
structure (smiles),measurement,setting,value
Cc1cc(C(=O)NNCc2ccccc2)no1,outcome,[1],inactive
COc1cccc2c1C(=O)c1c(O)c3c(c(O)c1C2=O)C[C@](O)(C(=O)CO)C[C@@H]3O[C@H]1C[C@H](N)[C@@H](O)[C@H](C)O1,AC50,[1],7.08 µM (active)
CN(C)c1ccc(C2Nc3ccc4ccccc4c3C3=C2C(=O)CC(C)(C)C3)cc1Br (centres undefined),Potency,[2],11.8 µM (active)
same,Potency,[3],18.7 µM (active)
C[C@@H](N)C1CCC(C(=O)Nc2ccncc2)CC1 (some centres undefined),Potency,[2],inactive
same,Potency,[3],inactive
Cc1cn2c(-c3cn[nH]c3)cnc2c(Nc2ccc(C(=O)N3CCNCC3)cc2F)n1,Potency,[2],18.7 µM (active)
same,Potency,[3],13.2 µM (active)
CCc1cc(-c2n[nH]c(C)c2-c2ccc3c(c2)OCCO3)c(O)cc1O,Potency,[2],16.6 µM (active)
same,Potency,[3],2.64 µM (active)
c1ccc2c(CCNc3ccc(Nc4ccncc4)cc3)c[nH]c2c1,Potency,[2],1.87 µM (active)
same,Potency,[3],20.9 µM (active)
OCCC#Cc1nc(-c2ccc(F)cc2)c(-c2ccncc2)n1CCCc1ccccc1,Potency,[2],23.5 µM (active)
same,Potency,[3],18.7 µM (active)
CNC(=O)c1cc(Oc2ccc(NC(=O)Nc3cc(C(C)(C)C)nn3-c3ccc4ncccc4c3)c(F)c2)ccn1,Potency,[2],6.62 µM (active)
same,Potency,[3],23.5 µM (active)
Nc1cccc(S(=O)(=O)N2CCCN(S(=O)(=O)c3ccc4c(c3)OCCO4)CC2)c1,Potency,[2],inactive
same,Potency,[3],inactive
O=C(C=Cc1cccnc1)NCCCCC1CCN(C(=O)c2ccccc2)CC1,Potency,[2],inactive
same,Potency,[3],inactive
N#CCNC(=O)c1ccc(-c2ccnc(Nc3ccc(N4CCOCC4)cc3)n2)cc1,Potency,[2],5.26 µM (active)
same,Potency,[3],16.6 µM (active)
Cc1ccc(C(=O)Nc2ccc(CN3CCN(C)CC3)c(C(F)(F)F)c2)cc1C#Cc1cnc2cccnn12,Potency,[2],1.32 µM (active)
same,Potency,[3],6.62 µM (active)
Nc1cc(C(F)(F)F)c(-c2cc(N3CCOCC3)nc(N3CCOCC3)n2)cn1,Potency,[2],1.05 µM (active)
same,Potency,[3],0.935 µM (active)
Cc1cc(-c2ccc(CC(=O)Nc3ccc(-c4cccnc4)cc3)cc2)ccn1,Potency,[2],18.7 µM (active)
same,Potency,[3],18.7 µM (active)
O=c1cc(N2CCOCC2)oc2c(-c3cccc4c3sc3ccccc34)cccc12,Potency,[2],16.6 µM (active)
same,Potency,[3],29.6 µM (active)
Cc1ccc(C(N)=O)cc1Nc1nccc(-c2cn(C(C)C)c3cnccc23)n1,Potency,[2],2.64 µM (active)
same,Potency,[3],7.43 µM (active)
COc1cccc2c1CCCC2CCCN1CCN(C2CCCCC2)CC1 (centres undefined),Potency,[2],16.6 µM (active)
same,Potency,[3],7.43 µM (active)
COc1c(C)cnc(Cn2cnc3c(Cl)nc(N)nc32)c1C,Potency,[2],0.0187 µM (active)
same,Potency,[3],0.0105 µM (active)
CC(C)(C(=O)NCC(F)(F)C(F)(F)F)C(=O)N[C@@H]1C(=O)Nc2ccccc2-c2ccccc21,Potency,[2],inactive
same,Potency,[3],inactive
COc1cccc2nc(-c3cccs3)nc(NN3C(=O)C=C(C)C3=O)c12,Potency,[2],0.0166 µM (active)
same,Potency,[3],5.9 µM (active)
CN([C@@H](Cc1ccc(OS(=O)(=O)c2cccc3cnccc23)cc1)C(=O)N1CCN(c2ccccc2)CC1)S(=O)(=O)c1cccc2cnccc12,Potency,[2],inactive
same,Potency,[3],inactive
CC(=O)Nc1sc2c(c1-c1nc3ccccc3s1)CNC2,Potency,[2],16.6 µM (active)
same,Potency,[3],23.5 µM (active)
Cc1ccc(S(=O)(=O)Nc2cc(Cl)ccc2C(=O)Nc2nc(-c3ccccc3)cs2)cc1,Potency,[2],5.9 µM (active)
same,Potency,[3],2.09 µM (active)
COc1cc2c(cc1OC)CN(CCc1ccc(NC(=O)c3cccc4c(=O)c5cccc(OC)c5[nH]c34)cc1)CC2,Potency,[2],18.7 µM (active)
same,Potency,[3],inactive
CC1(C)Cc2c(-c3ccccc3)c(-c3ccc(Cl)cc3)c(CC(=O)O)n2C1,Potency,[2],18.7 µM (active)
same,Potency,[3],16.6 µM (active)
CN(C)C(=O)c1ccc(S(=O)(=O)c2ccc(NC(=O)[C@@](C)(O)C(F)(F)F)c(Cl)c2)cc1,Potency,[2],1.66 µM (active)
same,Potency,[3],inactive
O=C1C(Cl)=C(NCCN2CCOCC2)C(=O)c2ncccc21,Potency,[2],2.35 µM (active)
same,Potency,[3],14.8 µM (active)
O=C(O)[C@H](Cc1c[nH]c2ccccc12)N1C(=O)c2ccccc2C1=O,Potency,[2],inactive
same,Potency,[3],inactive
CC(C)c1ccccc1Cc1cc(C(=O)Nc2ccc(S(=O)(=O)c3ccccc3C(C)(C)C)cc2)c(O)c(O)c1O,Potency,[2],0.743 µM (active)
same,Potency,[3],3.72 µM (active)
COc1ncc(-c2ccc3nccc(-c4ccnnc4)c3c2)cc1NS(=O)(=O)c1ccc(F)cc1F,Potency,[2],0.418 µM (active)
same,Potency,[3],0.235 µM (active)
Cc1ccc2c(c1)C(=O)[C@@]1(O)CCN(c3ccccc3)C1=N2,Potency,[2],inactive
same,Potency,[3],inactive
S=C(NCc1ccc2c(c1)OCO2)N1CCN(c2ncnc3c2oc2ccccc23)CC1,Potency,[2],18.7 µM (active)
same,Potency,[3],0.372 µM (active)
Cn1cc(-c2ccc3nnc(Sc4ccc5ncccc5c4)n3n2)cn1,Potency,[2],inactive
same,Potency,[3],inactive
OC[C@H](Cc1ccccc1)Nc1nc(Oc2ccc3c(c2)CCC3)nc2c1ncn2Cc1ccc(-c2ccccc2)cc1,Potency,[2],10.5 µM (active)
same,Potency,[3],13.2 µM (active)
CC(C)[C@H](C(=O)Nc1ccc(C(=O)NO)cc1)c1ccccc1,Potency,[2],0.0418 µM (active)
same,Potency,[3],0.132 µM (active)
Cc1cc2c(F)c(Oc3ncnn4cc(OC[C@@H](C)O)c(C)c34)ccc2[nH]1,Potency,[2],14.8 µM (active)
same,Potency,[3],14.8 µM (active)
O=C(C=Cc1c(C(=O)O)[nH]c2cc(Cl)cc(Cl)c12)Nc1ccccc1,Potency,[2],inactive
same,Potency,[3],inactive
C[C@@H](Oc1cc(-c2cnn(C3CCNCC3)c2)cnc1N)c1c(Cl)ccc(F)c1Cl,Potency,[2],16.6 µM (active)
same,Potency,[3],18.7 µM (active)
Cc1cc(SCc2sc(-c3ccc(C(F)(F)F)cc3)nc2C)ccc1OCC(=O)O,Potency,[2],inactive
same,Potency,[3],inactive
CN(C)CC=CC(=O)Nc1cc2c(Nc3ccc(F)c(Cl)c3)ncnc2cc1O[C@H]1CCOC1,Potency,[2],1.48 µM (active)
same,Potency,[3],6.62 µM (active)
O=C1[C@H](Cc2ccc(O)cc2)N2C(=O)CCN(C(=O)NCc3ccccc3)[C@H]2CN1Cc1cccc2ccccc12,Potency,[2],6.62 µM (active)
same,Potency,[3],2.35 µM (active)
COc1ccc(-c2ccc3c(N4CCOC[C@H]4C)nc(N4CCOC[C@H]4C)nc3n2)cc1CO,Potency,[2],0.469 µM (active)
same,Potency,[3],0.0105 µM (active)
CC1=C[C@@H]2[C@@H]([C@@H](O)C[C@@]3(C)[C@H]2C[C@@H](C)[C@]3(O)C(=O)CO)[C@@]2(C)Cc3cnn(-c4ccccc4)c3C=C12,Potency,[2],1.66 µM (active)
same,Potency,[3],23.5 µM (active)
CS(=O)(=O)Oc1ccc2c(NC(N)=O)c(C(=O)c3ccc(Cl)cc3Cl)oc2c1,Potency,[2],inactive
same,Potency,[3],inactive
COc1cc(Nc2ncc(F)c(Nc3ccc4c(n3)NC(=O)C(C)(C)O4)n2)cc(OC)c1OC,Potency,[2],18.7 µM (active)
same,Potency,[3],16.6 µM (active)
COc1ccc(OC)c(-c2nnc3ccc(-c4ccc(OC)c(O[C@@H]5CCOC5)c4)nn23)c1,Potency,[2],8.33 µM (active)
same,Potency,[3],8.33 µM (active)
O=C(Nc1ccc(F)c(C(F)(F)F)c1)Nc1nnc(-c2ccncc2)s1,Potency,[2],2.09 µM (active)
same,Potency,[3],5.9 µM (active)
COc1cc(OC2CCN(C)CC2)ccc1Nc1ncc2c(n1)n(C1CCCC1)c(=O)n2C,Potency,[2],10.5 µM (active)
same,Potency,[3],16.6 µM (active)
C[C@@H](O[C@H]1OCCN(Cc2n[nH]c(=O)[nH]2)[C@@H]1c1ccc(F)cc1)c1cc(C(F)(F)F)cc(C(F)(F)F)c1,Potency,[2],14.8 µM (active)
same,Potency,[3],18.7 µM (active)
CN1CCC(CNc2ccc3ncc(-c4cccc(OC(F)(F)F)c4)n3n2)CC1,Potency,[2],20.9 µM (active)
same,Potency,[3],16.6 µM (active)
O=C(NCCCNc1nc(Nc2cccc(NC(=O)N3CCCC3)c2)ncc1I)c1cccs1,Potency,[2],11.8 µM (active) and 3.32 µM (active)
same,Potency,[3],20.9 µM (active) and 23.5 µM (active)
Cc1cnc(Nc2ccc(F)cc2Cl)nc1-c1c[nH]c(C(=O)N[C@H](CO)c2cccc(Cl)c2)c1,Potency,[2],23.5 µM (active)
same,Potency,[3],20.9 µM (active)
COc1cc2ncnc(-n3nc(-c4ccccn4)nc3N)c2cc1OC,Potency,[2],3.72 µM (active)
same,Potency,[3],4.18 µM (active)
CCCCCCCCCCCCCCCCCCOP(=O)([O-])OC1CC[N+](C)(C)CC1,Potency,[2],inactive
same,Potency,[3],inactive
COc1nc(C)cnc1NS(=O)(=O)c1cccnc1-c1ccc(-c2nnco2)cc1,Potency,[2],inactive
same,Potency,[3],inactive
O=C(O)CCc1ccc(NCc2cccc(Oc3ccccc3)c2)cc1,Potency,[2],inactive
same,Potency,[3],inactive
CNc1nccc(-c2cccnc2Oc2cc(C(=O)Nc3cccc(C(F)(F)F)c3)ccc2C)n1,Potency,[2],14.8 µM (active)
same,Potency,[3],23.5 µM (active)
Cc1[nH]c2ccccc2c1CCNCc1ccc(C=CC(=O)NO)cc1,Potency,[2],0.0105 µM (active)
same,Potency,[3],0.0296 µM (active)
COc1cc2ncnc(Nc3ccc(F)c(Cl)c3)c2cc1NC(=O)C=CCN1CCCCC1,Potency,[2],9.35 µM (active)
same,Potency,[3],18.7 µM (active)
Cc1ccc(F)c(NC(=O)Nc2ccc(-c3cccc4[nH]nc(N)c34)cc2)c1,Potency,[2],5.26 µM (active)
same,Potency,[3],13.2 µM (active)
CC(C)(C)COc1ccc(-n2cc(C(=O)O)cn2)cc1C#N,Potency,[2],18.7 µM (active)
same,Potency,[3],inactive
Cc1cc(Nc2cc(N3CCN(C)CC3)nc(C=Cc3ccccc3)n2)n[nH]1,Potency,[2],1.32 µM (active)
same,Potency,[3],0.833 µM (active)
COc1ccc(-c2oc3cc(OC)ccc3c2C(=O)c2ccc(C#N)cc2)cc1,Potency,[2],inactive
same,Potency,[3],inactive
COc1cc2ncn(-c3cc(OCc4ccccc4C(F)(F)F)c(C(N)=O)s3)c2cc1OC,Potency,[2],0.296 µM (active)
same,Potency,[3],0.166 µM (active)
CCN(CC)CCCCNc1ncc2cc(-c3cc(OC)cc(OC)c3)c(NC(=O)NC(C)(C)C)nc2n1,Potency,[2],20.9 µM (active)
same,Potency,[3],20.9 µM (active)
C=CC(=O)Nc1cc2c(Nc3ccc(F)c(Cl)c3)ncnc2cc1C#CC(C)(C)N1CCN(C)CC1,Potency,[2],0.833 µM (active)
same,Potency,[3],16.6 µM (active)
Fc1ccc(Cl)cc1-c1nc(Nc2ccncc2)c2nccnc2n1,Potency,[2],inactive
same,Potency,[3],inactive
